Test results taken from the supplement of paper PMC11732987, “Enantioselective OTUD7B fragment discovery through chemoproteomics screening and high-throughput optimisation” (Communications Chemistry, 2025).
Values without a mark were called inactive.

Assays:
Test in all cases: log2 ratio of Biotin-Ahx-Ub-VS probe labelling (fragment/DMSO); higher = less target engagement (more negative = stronger competition), active = hit call of the paper (q ≤ 0.05, log2 ratio ≤ -1)
Conditions in all cases: compound concentration: 200 uM; treatment time: 3 h
ALG13 = biological target: T1, ALG13 (UniProt Q9NP73)
T1 sequence (whole entry): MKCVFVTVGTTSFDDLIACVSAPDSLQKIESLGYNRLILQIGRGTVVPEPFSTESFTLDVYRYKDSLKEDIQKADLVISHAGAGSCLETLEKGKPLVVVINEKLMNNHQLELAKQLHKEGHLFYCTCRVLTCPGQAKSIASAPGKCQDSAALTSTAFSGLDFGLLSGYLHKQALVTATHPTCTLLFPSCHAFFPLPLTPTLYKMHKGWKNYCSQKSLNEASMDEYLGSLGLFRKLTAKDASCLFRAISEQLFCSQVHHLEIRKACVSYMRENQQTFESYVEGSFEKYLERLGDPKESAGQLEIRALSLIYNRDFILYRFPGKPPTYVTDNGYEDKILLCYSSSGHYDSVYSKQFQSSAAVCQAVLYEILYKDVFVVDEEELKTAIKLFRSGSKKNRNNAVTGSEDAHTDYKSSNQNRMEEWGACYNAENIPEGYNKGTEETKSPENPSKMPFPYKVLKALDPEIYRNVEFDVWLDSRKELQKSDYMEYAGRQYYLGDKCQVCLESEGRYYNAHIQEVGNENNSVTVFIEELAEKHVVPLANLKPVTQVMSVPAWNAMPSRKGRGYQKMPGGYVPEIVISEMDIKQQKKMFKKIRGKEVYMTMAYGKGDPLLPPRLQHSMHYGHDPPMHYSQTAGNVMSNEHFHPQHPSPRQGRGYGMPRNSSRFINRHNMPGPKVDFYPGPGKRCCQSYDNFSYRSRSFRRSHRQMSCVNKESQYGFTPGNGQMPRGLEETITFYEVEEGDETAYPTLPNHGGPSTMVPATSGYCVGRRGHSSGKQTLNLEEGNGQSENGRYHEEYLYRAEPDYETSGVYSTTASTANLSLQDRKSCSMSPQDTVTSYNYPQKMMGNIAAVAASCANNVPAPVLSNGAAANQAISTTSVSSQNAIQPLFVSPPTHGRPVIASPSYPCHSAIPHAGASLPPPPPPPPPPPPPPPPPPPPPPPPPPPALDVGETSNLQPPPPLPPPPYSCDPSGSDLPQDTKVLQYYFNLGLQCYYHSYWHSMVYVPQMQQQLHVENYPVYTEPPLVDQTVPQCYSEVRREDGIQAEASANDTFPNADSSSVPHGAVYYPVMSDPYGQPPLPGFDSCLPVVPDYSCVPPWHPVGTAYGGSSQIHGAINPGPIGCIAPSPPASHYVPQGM
In short: (§1)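 Fragment (200 µM) or vehicle was incubated for 3 h with triplicate HEK293T lysate samples of 495 µg, which were then treated with Biotin-Ahx-Ub-VS at 0.5 µM final for 1 h. Labelled DUBs were enriched on NeutrAvidin, digested with LysC and trypsin, and analysed by diaPASEF LC-MS/MS. Values are average log2 fragment/vehicle ratios from an unpaired t-test on global-median-normalised Spectronaut label-free quantities, using proteins with ≥2 unique peptides.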

ATXN3 = ATXN3 (UniProt P54252)
Sequence of ATXN3 (P54252 whole entry): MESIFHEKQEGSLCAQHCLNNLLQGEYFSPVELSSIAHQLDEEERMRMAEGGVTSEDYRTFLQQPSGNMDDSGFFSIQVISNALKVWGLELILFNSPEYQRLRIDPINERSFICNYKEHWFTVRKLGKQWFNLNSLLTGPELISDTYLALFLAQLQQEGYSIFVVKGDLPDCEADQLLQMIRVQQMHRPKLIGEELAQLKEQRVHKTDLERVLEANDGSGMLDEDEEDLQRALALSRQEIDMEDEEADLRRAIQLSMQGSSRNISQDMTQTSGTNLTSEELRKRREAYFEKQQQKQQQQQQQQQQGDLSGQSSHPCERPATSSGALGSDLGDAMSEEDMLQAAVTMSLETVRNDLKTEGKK
In short: as §1

BAP1 = biological target: T2, BAP1 (UniProt Q92560)
T2 sequence (whole entry): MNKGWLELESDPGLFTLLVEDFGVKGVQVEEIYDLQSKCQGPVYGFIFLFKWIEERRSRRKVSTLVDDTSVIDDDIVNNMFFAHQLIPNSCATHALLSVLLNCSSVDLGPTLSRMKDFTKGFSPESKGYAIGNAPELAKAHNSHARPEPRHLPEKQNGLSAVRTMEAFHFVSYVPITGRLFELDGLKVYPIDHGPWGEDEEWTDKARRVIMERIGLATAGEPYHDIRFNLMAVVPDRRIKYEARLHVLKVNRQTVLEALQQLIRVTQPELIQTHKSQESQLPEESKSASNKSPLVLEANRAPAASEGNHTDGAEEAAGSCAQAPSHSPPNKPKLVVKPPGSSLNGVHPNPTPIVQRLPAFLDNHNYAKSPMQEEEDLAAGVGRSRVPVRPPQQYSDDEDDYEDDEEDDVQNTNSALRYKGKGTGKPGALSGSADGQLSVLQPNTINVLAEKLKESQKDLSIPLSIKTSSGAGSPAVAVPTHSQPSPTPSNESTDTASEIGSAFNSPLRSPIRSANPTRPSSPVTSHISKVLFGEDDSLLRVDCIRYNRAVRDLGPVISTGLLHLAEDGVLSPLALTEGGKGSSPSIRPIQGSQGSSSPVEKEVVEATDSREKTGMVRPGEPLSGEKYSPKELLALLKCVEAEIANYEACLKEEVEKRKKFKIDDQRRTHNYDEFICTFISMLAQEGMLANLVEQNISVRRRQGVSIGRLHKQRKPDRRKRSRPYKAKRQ
In short: as §1

EIF3F = EIF3F (UniProt O00303)
Sequence of EIF3F (O00303 whole entry): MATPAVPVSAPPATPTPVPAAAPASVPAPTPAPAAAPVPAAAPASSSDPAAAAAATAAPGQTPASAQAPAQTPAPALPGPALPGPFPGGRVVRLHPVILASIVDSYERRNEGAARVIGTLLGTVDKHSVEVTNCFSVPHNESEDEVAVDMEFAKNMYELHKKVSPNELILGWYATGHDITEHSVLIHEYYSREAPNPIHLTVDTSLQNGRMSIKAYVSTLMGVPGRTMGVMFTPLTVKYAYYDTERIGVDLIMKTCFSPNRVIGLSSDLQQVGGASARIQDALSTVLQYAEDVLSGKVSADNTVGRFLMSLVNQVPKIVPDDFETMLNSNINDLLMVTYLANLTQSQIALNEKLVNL
In short: as §1

EIF3H = EIF3H (UniProt O15372)
Sequence of EIF3H (O15372 whole entry): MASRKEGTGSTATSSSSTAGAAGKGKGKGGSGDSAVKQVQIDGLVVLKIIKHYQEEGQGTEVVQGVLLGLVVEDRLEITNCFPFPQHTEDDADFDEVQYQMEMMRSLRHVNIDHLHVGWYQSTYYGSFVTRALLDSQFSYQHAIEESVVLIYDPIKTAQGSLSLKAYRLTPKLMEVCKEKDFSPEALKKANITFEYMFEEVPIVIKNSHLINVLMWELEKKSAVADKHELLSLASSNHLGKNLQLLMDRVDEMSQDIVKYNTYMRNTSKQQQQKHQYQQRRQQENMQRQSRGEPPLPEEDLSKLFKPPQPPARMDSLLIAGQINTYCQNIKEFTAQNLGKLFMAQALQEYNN
In short: as §1

FAM105A = biological target: T3, FAM105A (UniProt Q9NUU6)
T3 sequence (whole entry): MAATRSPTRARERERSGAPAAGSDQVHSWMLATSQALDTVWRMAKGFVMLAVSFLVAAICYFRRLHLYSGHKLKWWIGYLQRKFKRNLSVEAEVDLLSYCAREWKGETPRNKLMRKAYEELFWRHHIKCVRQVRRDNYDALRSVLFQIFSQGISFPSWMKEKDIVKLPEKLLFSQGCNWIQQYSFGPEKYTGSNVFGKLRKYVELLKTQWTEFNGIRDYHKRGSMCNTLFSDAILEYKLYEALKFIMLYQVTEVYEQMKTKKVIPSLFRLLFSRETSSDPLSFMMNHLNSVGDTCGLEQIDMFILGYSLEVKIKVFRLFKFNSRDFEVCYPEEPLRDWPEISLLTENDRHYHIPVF
In short: as §1

OTUB1 = OTUB1 (UniProt Q96FW1)
Sequence of OTUB1 (Q96FW1 whole entry): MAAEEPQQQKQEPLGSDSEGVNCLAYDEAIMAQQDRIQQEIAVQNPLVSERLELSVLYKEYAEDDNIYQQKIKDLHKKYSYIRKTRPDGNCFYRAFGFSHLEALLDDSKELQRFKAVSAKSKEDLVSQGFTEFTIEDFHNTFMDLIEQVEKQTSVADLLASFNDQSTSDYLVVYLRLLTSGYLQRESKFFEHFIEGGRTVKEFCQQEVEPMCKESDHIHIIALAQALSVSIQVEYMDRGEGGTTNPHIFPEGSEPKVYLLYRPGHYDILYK
In short: as §1

OTUD4 = biological target: T4, OTUD4 (UniProt Q01804)
T4 sequence (whole entry): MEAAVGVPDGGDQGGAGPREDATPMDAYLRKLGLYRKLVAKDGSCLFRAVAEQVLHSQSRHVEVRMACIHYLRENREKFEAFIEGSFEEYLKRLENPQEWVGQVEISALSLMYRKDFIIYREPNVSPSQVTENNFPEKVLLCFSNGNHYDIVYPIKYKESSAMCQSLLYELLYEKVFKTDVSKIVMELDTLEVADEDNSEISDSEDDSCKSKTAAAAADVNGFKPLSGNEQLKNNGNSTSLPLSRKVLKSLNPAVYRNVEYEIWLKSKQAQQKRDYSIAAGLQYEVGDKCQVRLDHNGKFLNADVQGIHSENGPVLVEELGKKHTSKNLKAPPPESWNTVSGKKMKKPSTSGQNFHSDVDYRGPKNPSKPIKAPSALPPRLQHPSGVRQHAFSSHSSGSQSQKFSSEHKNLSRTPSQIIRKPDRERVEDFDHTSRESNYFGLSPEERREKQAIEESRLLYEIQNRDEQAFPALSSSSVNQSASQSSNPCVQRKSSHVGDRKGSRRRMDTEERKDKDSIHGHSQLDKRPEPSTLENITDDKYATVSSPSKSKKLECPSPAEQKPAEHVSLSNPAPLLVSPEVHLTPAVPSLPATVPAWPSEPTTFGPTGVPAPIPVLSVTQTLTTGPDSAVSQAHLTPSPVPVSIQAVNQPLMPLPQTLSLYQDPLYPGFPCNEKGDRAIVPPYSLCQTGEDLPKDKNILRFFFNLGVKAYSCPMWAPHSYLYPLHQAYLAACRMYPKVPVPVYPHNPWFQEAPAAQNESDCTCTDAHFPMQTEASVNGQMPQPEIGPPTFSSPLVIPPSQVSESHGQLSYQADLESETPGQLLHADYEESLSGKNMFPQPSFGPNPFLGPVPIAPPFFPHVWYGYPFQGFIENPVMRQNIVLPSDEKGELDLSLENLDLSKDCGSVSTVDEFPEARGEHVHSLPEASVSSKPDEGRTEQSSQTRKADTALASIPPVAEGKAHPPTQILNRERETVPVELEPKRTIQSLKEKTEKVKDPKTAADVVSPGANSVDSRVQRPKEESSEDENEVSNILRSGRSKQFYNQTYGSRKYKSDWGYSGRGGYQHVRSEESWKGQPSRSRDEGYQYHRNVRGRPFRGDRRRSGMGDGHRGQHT
In short: as §1

OTUD5 = biological target: T5, OTUD5 (UniProt Q96G74)
T5 sequence (whole entry): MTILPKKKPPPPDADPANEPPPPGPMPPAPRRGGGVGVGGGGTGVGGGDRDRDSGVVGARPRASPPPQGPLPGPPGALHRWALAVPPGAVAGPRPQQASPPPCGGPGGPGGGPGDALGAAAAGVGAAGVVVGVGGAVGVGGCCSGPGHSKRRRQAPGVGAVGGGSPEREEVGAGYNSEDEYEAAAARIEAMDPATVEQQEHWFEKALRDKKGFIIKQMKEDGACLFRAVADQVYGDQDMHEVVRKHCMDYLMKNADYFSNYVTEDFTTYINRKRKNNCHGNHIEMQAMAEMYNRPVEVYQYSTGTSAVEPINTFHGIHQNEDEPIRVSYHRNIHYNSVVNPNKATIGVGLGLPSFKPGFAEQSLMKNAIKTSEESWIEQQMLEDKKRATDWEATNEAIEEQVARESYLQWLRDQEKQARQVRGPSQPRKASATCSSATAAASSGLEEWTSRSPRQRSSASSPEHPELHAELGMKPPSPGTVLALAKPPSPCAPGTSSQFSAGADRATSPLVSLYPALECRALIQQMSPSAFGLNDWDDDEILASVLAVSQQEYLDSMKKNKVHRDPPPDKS
In short: as §1

O=C(CCl)NCc1ccc(Cl)cc1
log2 ratio of Biotin-Ahx-Ub-VS probe labelling (ALG13): 0.0638 | log2 ratio of Biotin-Ahx-Ub-VS probe labelling (ATXN3): -0.168 | log2 ratio of Biotin-Ahx-Ub-VS probe labelling (BAP1): -2.74 (active) | log2 ratio of Biotin-Ahx-Ub-VS probe labelling (EIF3F): 0.0714 | log2 ratio of Biotin-Ahx-Ub-VS probe labelling (EIF3H): -0.105 | log2 ratio of Biotin-Ahx-Ub-VS probe labelling (FAM105A): -0.347 | log2 ratio of Biotin-Ahx-Ub-VS probe labelling (OTUB1): 0.0283 | log2 ratio of Biotin-Ahx-Ub-VS probe labelling (OTUD4): 0.0745 | log2 ratio of Biotin-Ahx-Ub-VS probe labelling (OTUD5): -0.00631
